High-throughput results deposited in PubChem by National Center for Advancing Translational Sciences (NCATS).
VP16 counter: counter-screen for ROR gamma inhibitors: Gal4-VP16 reporter | Drosophila S2 Gal4-VP16 UAS-luciferase, luminescence, 20 h | Potency, µM (doses to about 53.6 µM), for the others: at the highest dose activity, negative = inhibition, usual class: inhibitors | 310,000 compounds, 3.5% hits;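 note: Gal4-VP16 expression switched on by copper sulfate through the metallothionein promoter; nearly all actives have a fitted effect of over 50% in size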
RORg inh: ROR gamma (mouse) transcription inhibition; 310,000 compounds, 5.4% hits; Drosophila S2 Gal4-RORgamma UAS-luciferase reporter, 20 h; Potency, µM (doses to about 53.6 µM), for the others: top-dose activity change, negative = inhibition, actives largely listed as inhibitors; note: nearly all actives have a fitted effect of over 60% in size
Target sequence (P51450 whole entry, looked up, the tested form may be a part): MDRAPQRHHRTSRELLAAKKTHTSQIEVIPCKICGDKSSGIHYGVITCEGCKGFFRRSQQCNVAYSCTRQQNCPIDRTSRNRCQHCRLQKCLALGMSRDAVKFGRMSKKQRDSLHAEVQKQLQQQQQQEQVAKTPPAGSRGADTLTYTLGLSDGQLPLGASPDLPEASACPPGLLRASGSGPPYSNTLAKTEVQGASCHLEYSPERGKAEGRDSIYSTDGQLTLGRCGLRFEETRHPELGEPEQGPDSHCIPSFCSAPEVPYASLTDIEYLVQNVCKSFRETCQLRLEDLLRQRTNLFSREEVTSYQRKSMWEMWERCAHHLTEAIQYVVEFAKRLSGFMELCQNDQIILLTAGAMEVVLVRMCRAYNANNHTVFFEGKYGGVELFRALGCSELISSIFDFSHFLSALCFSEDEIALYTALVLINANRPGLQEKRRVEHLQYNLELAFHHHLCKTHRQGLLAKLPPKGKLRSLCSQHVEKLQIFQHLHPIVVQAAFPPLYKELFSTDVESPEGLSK
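Compounds are pin-transferred onto Drosophila Schneider cells expressing a copper-inducible Gal4–ROR gamma transactivation domain fusion. After 1 hr, copper sulfate is added to 700 uM final; luciferase is read 20 hr later.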
TDP1 cell CPT: growth inhibition of DT40 Tdp1-/-;hTDP1 cells with camptothecin (screen for TDP1 inhibitors). chicken DT40 Tdp1-/-;hTDP1 cells + 20 nM CPT, ATP luminescence, 48 h. Potency, µM (highest dose often 46.2 µM), for inactives: top-dose activity change, negative = growth inhibition, usual class: inhibitors. 420,000 compounds, 12% hits; note: nearly all actives have a fitted effect of over 55% in size
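Chicken DT40 Tdp1-/- cells complemented with human TDP1, 400 cells/well, exposed to compounds plus 20 nM camptothecin for at least 48 h at 37 C; viability read as ATP content by CellTiter-Glo luminescence.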
TDP1 cell noCPT: qHTS for Inhibitors of human tyrosyl-DNA phosphodiesterase 1 (TDP1): qHTS in cells in absence of CPT; DT40 Tdp1-/- hTDP1 cells, no CPT, ATP luminescence, 48 h; Potency, µM (titrated, usually from 46.2 µM), for the others: top-dose activity change, negative = growth inhibition, hits mostly inhibitors; 420,000 compounds, 15% hits; AID 686978, 2013; note: nearly all actives have a fitted effect of over 55% in size
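Compound effects on proliferation are scored in DT40 Tdp1-/-;hTDP1 cells in the absence of CPT. ATP levels (CellTiter-Glo luminescence) are recorded after a ≥48 hr, 37 °C incubation.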
TDP1 inh: blocks human tyrosyl-DNA phosphodiesterase 1; 350,000 compounds, 0.28% hits; Q9NUW8; AID 485290; recombinant TDP1, AlphaScreen DNA substrate cleavage; Potency, µM (doses to about 130 µM), for the others: at the top dose activity change, negative = inhibition, usual class: inhibitors; note: nearly all actives have a fitted effect of over 40% in size
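Signal: AlphaScreen proximity between streptavidin donor and anti-FITC acceptor beads on intact substrate. Reaction: Tdp1 1 nM, substrate 15 nM final, 5 min RT after 15 min compound preincubation.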
* marks the source's active call; other numbers are inactive results; ? = inconclusive; nt = no result given; [ ] = remark or other dose. Only some compounds are listed: those with a hit (about 19% of all), similar ones and a draw of the others. Calls come from the whole dose curve; as a rule, active = well fitted curve in the direction sought with a large enough effect; inconclusive = small, poorly fitted or top-dose-only effect, or another doubt; inactive = no such curve, though single readings can be large; an effect the other way counts as inactive or inconclusive. % is set by controls: 0 for no effect and ±100 for the full control effect; potency is the fitted concentration of half-maximal effect.

SMILES	VP16 counter	RORg inh	TDP1 cell CPT	TDP1 cell noCPT	TDP1 inh
CCCC(=O)NC(c1cccs1)c1cc([N+](=O)[O-])c2cccnc2c1O (configuration not stated)	4µM*	5.6µM*	23µM*	13µM*	7%
O=C(CCNC(=O)N1CC(=O)Nc2ccccc21)NCc1ccccc1Cl	nt	nt	?	13µM*	nt
COc1cccc(C(=O)Nc2nc3ccc(S(=O)(=O)N4CCCC4)cc3s2)c1	nt	nt	4.6µM*	5.2µM*	3%
Cc1cc(C)c(Cc2c(C)nc3c(C(=O)NCc4ccco4)cnn3c2C)c(C)c1	3%	?	7.3µM*	8.2µM*	7%
Cc1ccccc1CNC(=O)c1ccc(Cl)c([N+](=O)[O-])c1	-9%	-19%	?	?	6%
Cc1cc(C)nc(SCC(=O)O)n1	-8%	-21%	-15%	-11%	1%
O=C(NC1CCCC1)c1ccc(CSc2nc3ccncc3n2Cc2cccc(F)c2)cc1	nt	nt	?	16µM*	3%
CN(C)C(=O)COC(=O)c1cccc(S(=O)(=O)Nc2ccc(OCc3ccccc3)cc2)c1	nt	nt	11%	-5%	nt
O=C(NC1CCCC1)C1C(c2ccc(C(F)(F)F)cc2)=Nc2ccccc2N1C(=O)c1ccco1 (configuration not stated)	nt	nt	16µM*	?	nt
CCOC(=O)N1CCC(NC(=O)c2cnn(-c3ccc(C)cc3C)c2C2CCN(C(=O)OC(C)(C)C)CC2)CC1	nt	nt	-27%	-24%	1%
COc1ccccc1NC(=O)CSc1ccc2nnc(-c3ccc(C)cc3)n2n1	-6%	28%	?	?	nt
CC(C)(C)C1CCc2onc(C(=O)Nc3cnn(Cc4ccc(F)cc4)c3)c2C1 (configuration not stated)	16µM*	?	?	-26%	1%
Cc1ccc(S(=O)(=O)N(C)C)cc1NC(=O)C1CCN(C(=O)Nc2ccccc2)CC1	nt	nt	-24%	-10%	-5%
CCOc1ccc(C2CC(=O)NC3=C2C(=O)CCC3)cc1 (configuration not stated)	-5%	-5%	0%	9%	0%
Cc1ccc(-n2c(C)cc(C3N=C(N)Nc4nc5ccccc5n43)c2C)c(C)c1 (configuration not stated)	6%	-32%	21µM*	23µM*	11%
O=C(Nc1ccc(CN2CCCCC2)cc1)c1cc(Br)ccc1Cl	1%	2%	-17%	-18%	0%
Cc1ccc(C(=O)N2CC(=O)Nc3ccc(F)cc3C2c2ccccc2)cc1[N+](=O)[O-] (configuration not stated)	-13%	?	18µM*	21µM*	0%
C=C1C(=O)C=C2CN(C(=O)c3ccccc3)[C@@](Cc3ccc(OC)cc3)(C(=O)OC)[C@@H]12	0.71µM*	4µM*	nt	nt	-4%
CC(=O)Nc1ccc2nc(-c3cc(C)ccc3C)[nH]c2c1	nt	nt	3.3µM*	3.3µM*	-2%[12.3 µM]
CN(C)CCCN(C(=O)c1ccco1)c1nc(-c2ccc(Cl)cc2)cs1	?	-2%	?	?	nt
CCn1nc(C)c2c(-c3ccccc3)cc(=O)n(C(C)C(=O)NCc3cccc(OC)c3)c21 (configuration not stated)	nt	nt	?	?	6%
COC(=O)c1ccc(C(NC(=O)OCc2ccccc2)/C(C)=C/[C@@H](C)C(=O)Nc2ccc(OC)cc2)cc1 (some centres not stated)	4%	?	nt	nt	9%
CCOC(=O)CCN(c1ccccc1)S(=O)(=O)c1ccc(-c2ccc(=O)[nH]n2)s1	-3%	-12%	?	-1%	4%
Cc1ccc(C(=O)c2coc3cc([N+](=O)[O-])c(O)c([N+](=O)[O-])c23)cc1	0%	?	?	?	0%
CC(=O)c1ccc(NS(=O)(=O)c2ccc(N/C=C/C(=O)c3ccc(F)cc3)cc2)cc1	0%	39%	?	?	-2%
SMILES	VP16 counter	RORg inh	TDP1 cell CPT	TDP1 cell noCPT	TDP1 inh
O=C(Cn1c(=O)nc(-c2ccccc2)c2ccccc21)NCCCc1ccccc1	nt	nt	-18%	?	-1%
C=C[C@]1(C)C[C@@H](OC(=O)CSC(C)(C)CNC(=O)[C@H](N)C(C)C)[C@]2(C)[C@H](C)CC[C@]3(CCC(=O)[C@H]32)[C@@H](C)[C@@H]1O	nt	nt	0.24µM*	0.27µM*	nt
CC1(Cc2ccc(F)cc2)C(=O)Nc2ccc(-c3cccnc3)cc21 (configuration not stated)	nt	nt	23µM*	10µM*	nt
Cc1ccc2nc(-c3ccccn3)cc(C(=O)N3CCN(c4ncccn4)CC3)c2c1	-2%	4%	21µM*	13µM*	2%
CN(CC(=O)Nc1ccc(Cl)c(C(F)(F)F)c1)C(=O)/C=C/c1cccs1	nt	nt	?	23µM*	2%
CC[N+]1=CN(c2ccccc2)C(C)=CC1(C)C	-17%	18%	?	?	3%
Cc1cccc(OCC(=O)Nc2cccc(C(=O)OCc3cc(=O)n4nc(C(C)C)sc4n3)c2)c1	nt	nt	?	12µM*	6%
CCCCc1c(-c2cccc(F)c2)ncn1CCc1ccccc1OC	nt	nt	21µM*	21µM*	nt
CN1CC(COCc2ccccc2)Oc2ccccc2S1(=O)=O (configuration not stated)	nt	nt	?	-23%	0%[56.1 µM]
CC(C)NC(=O)c1ccc2c(=O)n(CC3CCCO3)c(=S)[nH]c2c1 (configuration not stated)	-6%[10 µM]	33%	3%	-25%	5%
COc1ccc(C2CC2C(=O)c2ccccn2)cc1 (configuration not stated)	11%	21%	11%	3%	6%
Cc1ccc(N(Cc2ccccc2)C(=O)c2cc(S(=O)(=O)N3CCOCC3)ccc2C)cc1	nt	nt	21µM*	13µM*	nt
CN(C)c1ccc(Sc2ccc3nc(N)nc(N)c3c2)cc1	nt	nt	1.8µM*	0.65µM*	nt
COc1ccc(CNS(=O)(=O)c2ccc(-c3cc(C)no3)cc2)cc1	-5%	-1%	-23%	-13%	1%
CC1CCN(C(C(=O)Nc2ccc3c(c2)OCO3)c2ccccc2)CC1 (configuration not stated)	0%	13%	-17%	-25%	5%
COc1cccc(C(=O)NC(=S)Nc2ccccc2N2CCCC2)c1	13µM*	4µM*	23µM*	?	11%
O=S(=O)(c1cccc(-c2nn3c(-c4ccncc4)nnc3s2)c1)N1CCOCC1	-8%	5%	nt	nt	1%
O=C(c1ccc(Nc2nc3ccccc3n3nnnc23)cc1)N1CCN(c2cccc(C(F)(F)F)c2)CC1	nt	nt	?	18µM*	0%
CCc1ccc(S(=O)(=O)NCCc2csc(-c3ccccc3)n2)s1	?	-4%	?	23µM*	-9%
Cc1c(/C=C/C(=O)c2cccs2)cnn1C	24%	25%	16µM*	?	0%
